# Measurements taken from article PMC4336329 (PLoS ONE, 2015).
# The campaign covered roughly 310,000 compounds. About 14,000 (4.5%) showed an effect of 50% or more. The effect is printed as a negative number. The list comes from a sample in which strong results are over-represented; it also holds similar structures and randomly drawn compounds.
# Molecular target: human ether-à-go-go-related gene (hERG) potassium channel (human, UniProt Q12809)
# Assay: primary screen, population patch clamp on CHO cells stably expressing hERG; higher = less effect of the substance
# 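Note: peak tail current of the secondary pulse compared with the same well before compound.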
# Chain of human ether-à-go-go-related gene (hERG) potassium channel (Q12809 whole entry, looked up): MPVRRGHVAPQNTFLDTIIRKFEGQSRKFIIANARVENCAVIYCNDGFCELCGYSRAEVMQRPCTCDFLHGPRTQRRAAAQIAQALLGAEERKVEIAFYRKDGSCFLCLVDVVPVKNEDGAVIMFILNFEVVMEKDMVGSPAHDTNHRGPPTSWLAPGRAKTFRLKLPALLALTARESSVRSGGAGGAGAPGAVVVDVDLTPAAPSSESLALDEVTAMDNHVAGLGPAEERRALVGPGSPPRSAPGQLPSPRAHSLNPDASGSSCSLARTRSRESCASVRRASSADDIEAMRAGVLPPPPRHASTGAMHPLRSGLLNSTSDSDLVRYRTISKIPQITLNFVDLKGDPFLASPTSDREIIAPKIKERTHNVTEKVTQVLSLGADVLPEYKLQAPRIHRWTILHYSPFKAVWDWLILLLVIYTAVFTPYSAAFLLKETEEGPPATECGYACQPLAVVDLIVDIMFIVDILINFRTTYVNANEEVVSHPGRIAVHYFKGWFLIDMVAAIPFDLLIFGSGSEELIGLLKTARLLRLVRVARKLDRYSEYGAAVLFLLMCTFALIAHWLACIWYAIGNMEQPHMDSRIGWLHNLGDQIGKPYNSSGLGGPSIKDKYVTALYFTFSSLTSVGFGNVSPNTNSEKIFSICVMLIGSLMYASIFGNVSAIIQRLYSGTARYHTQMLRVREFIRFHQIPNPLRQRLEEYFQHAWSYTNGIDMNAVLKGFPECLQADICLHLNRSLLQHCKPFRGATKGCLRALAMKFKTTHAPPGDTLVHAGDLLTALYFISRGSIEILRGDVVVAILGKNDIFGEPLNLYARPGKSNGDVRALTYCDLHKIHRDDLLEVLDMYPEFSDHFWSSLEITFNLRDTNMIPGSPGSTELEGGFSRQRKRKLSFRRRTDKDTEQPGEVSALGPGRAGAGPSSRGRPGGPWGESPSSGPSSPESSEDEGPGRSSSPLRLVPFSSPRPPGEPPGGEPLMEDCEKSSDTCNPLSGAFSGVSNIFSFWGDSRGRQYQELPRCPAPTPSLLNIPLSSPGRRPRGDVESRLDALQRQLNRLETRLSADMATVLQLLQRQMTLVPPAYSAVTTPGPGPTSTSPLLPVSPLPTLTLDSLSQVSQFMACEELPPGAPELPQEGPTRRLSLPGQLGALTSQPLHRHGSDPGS
row,SMILES,"hERG current change (%, negative = inhibition) at 10uM [%]"
1,COc1cccc(N2CCN(C3CC(=O)N(c4ccc(F)c(Cl)c4)C3=O)CC2)c1 (stereo not drawn),-12.6
2,O=C(CSc1nnc(CNC(=O)c2cccc(C(F)(F)F)c2)o1)NC1CCCC1,5.51
3,CC(C)(C)C(=O)N1N=C(c2ccc(NS(C)(=O)=O)cc2)CC1c1cccs1 (stereo not drawn),-18.6
4,O=C(/C=C/Nc1ccc(F)c(Cl)c1)c1ccco1,-0.57
5,CS(=O)(=O)N(Cc1ccccc1)c1ccccc1C(=O)N1CCN(c2ccccc2)CC1,-46.6
6,Cc1ccc(C)c(OCCC(=O)NCCc2ccc(S(N)(=O)=O)cc2)c1,10.7
7,Brc1ccc2c(c1)OCCOCCOCCOCCOCCOCCO2,-70.8
8,Cl.Clc1cccc(Cl)c1CNC1CCCC1,13.5
9,CCN(CC)CCCn1c2c(c(SCC(=O)Nc3cccc(C(C)=O)c3)nc1=O)CCC2,-59.4
10,O=C(C1=NN[C@@H]2C(=O)N(Cc3ccccc3)C(=O)[C@H]12)c1ccc(F)cc1,7.44
11,CN(Cc1ccccc1Cl)C(=O)C1CCC(=O)N(CCc2cccc(F)c2)C1 (stereo not drawn),-52.5
12,Cn1c(-c2ccsc2)c(-c2cccs2)c2cc(-c3ccc4cc[nH]c4c3)ccc21,12.1
13,O=C(O)c1ccc(-n2ccnc2)c([N+](=O)[O-])c1,32.1
14,COc1ccc(N=C2SC(CC(=O)Nc3ccccc3)C(=O)N2CCc2ccccn2)cc1 (stereo not drawn),-32.6
15,COc1ccccc1CNc1cc(CSc2ccc(Cl)cc2)nc(C)n1,-0.554
16,Cc1cc(C)nc(SCC(=O)NN)n1,21.1
17,O=[N+]([O-])c1ccc(N2CCN(CCO)CC2)cc1NCc1ccco1,-32.2
18,Cc1ccccc1NC(=S)N1CCC(C(=O)c2ccc(F)cc2)CC1,-45
19,C=C(C)[C@@H]1CC=C(CN2CCC(CCOC)(C(=O)OCC)CC2)CC1,-64.7
20,CCOC(=O)c1[nH]ncc1CN1CCCC(C(=O)c2cccc(Cl)c2)C1 (stereo not drawn),-22.6
21,O=C(Nc1cccc(F)c1)N1CCC(n2c(=O)[nH]c3ccccc32)CC1,-19
22,COc1ccc(N(CC(=O)N2c3ccccc3CC2C)S(=O)(=O)c2c(C)nn(C)c2C)cc1 (stereo not drawn),-25.9
23,CCOc1ccc(-n2c(-c3ccc(Cl)cc3)c[n+]3c2SCC3)cc1.[Br-],-80.9
24,O=C(NCCCCc1ccccc1)C12CN(Cc3ccccc3)CC1C(c1ccc([N+](=O)[O-])cc1)=NO2 (stereo not drawn),5.9
25,CC1=C2[C@@H]3OC(=O)[C@H](C)C3CC[C@@]2(C)C=CC1=O (stereo partly drawn),27.7
26,COc1ccc(S(=O)(=O)n2nc(OC(=O)c3cccs3)cc2N)cc1,-3.07
27,Cc1ccc(C(C(=O)NC2CCCCC2)N(C(=O)c2csnn2)C2CC2)o1 (stereo not drawn),-57.6

row,SMILES,"hERG current change (%, negative = inhibition) at 10uM [%]"
1,O=C(c1ccccn1)N1N=C2/C(=C/c3ccccc3)CCCC2C1c1ccccc1 (stereo not drawn),-37.1
2,C(=C\c1ccccc1)/CSc1nnc(-c2ccncc2)n1Cc1ccco1,-63.9
3,N#Cc1nc(-c2ccccc2)oc1N1CCN(C(=O)c2ccco2)CC1,-75.7
4,Cc1ccc2cc(CN(CC3CCCO3)C(=O)NC3CCCCC3)c(=O)[nH]c2c1C (stereo not drawn),-55.4
5,CCC(=O)c1ccc(OCC(=O)Nc2cc(S(=O)(=O)N3CCCCC3)ccc2OC)cc1,-19.8
6,O=C(c1ccc2c(=O)n3c(nc2c1)CCCCC3)N1CCN(Cc2ccccc2)CC1,-2.69
7,NC(=O)c1cc(S(=O)(=O)N2CCN(c3cccc(Cl)c3)CC2)cs1,28.1
8,Cc1n[nH]c(=O)n1-c1ccc(C(C)C)cc1,18.4
9,COCCNC(=O)C(c1ccco1)N(C(=O)Cn1nnc2ccccc21)c1cc(C)ccc1C (stereo not drawn),-4.75
10,Cc1ccc(S(=O)(=O)NCCC(=O)NNC(=O)COc2ccccc2Cl)cc1C,-1.77
11,COc1cc(OC)c(OC)cc1CN(C)CC1CCCN(CCc2ccccc2F)C1 (stereo not drawn),-2.33
12,COCCCNCCCOc1ccc(Cl)cc1Br,-39.2
13,Nc1nc(CSc2ncccn2)nc(Nc2ccccc2)n1,1.55
14,O=C1/C(=C/c2ccccc2Cl)N2CCC1CC2,-14.1
15,Cc1ccccc1NC(=O)CN1CCN(C(=O)c2ccco2)CC1,-29.4
16,Cl.OCCNc1nc(Nc2ccc(Cl)c(Cl)c2)nc2ccccc12,14.5
17,CC1(CC(=O)N/N=C/c2cc3c(cc2Br)OCO3)OCCO1,15.5
18,COc1cccc(CC2(CO)CCN(Cc3ccc(NC(C)=O)cc3)CC2)c1,-50.7
19,O=C(NCc1ccncc1)c1cccc(F)c1,0.361
20,CCOCCn1c(SCc2ccc(F)cc2)nc2c1c(=O)[nH]c(=O)n2C,-19.5
21,CC(C)(C)C(=O)N1c2ccccc2CCc2ccccc21,-0.0543
22,Cc1nnc(SCC(=O)NNC(=O)CC#N)[nH]c1=O,-7.01
23,COc1cc2c(cc1OC)C(c1cccs1)N(C(=O)c1cccc(S(=O)(=O)N(C)C)c1)CC2 (stereo not drawn),-70.7
24,N#CCCN(CCN1CCCC1)S(=O)(=O)c1ccc(-c2ccc([N+](=O)[O-])cc2)cc1,-79.1
25,O=C(NCc1ccccc1)C12CN(Cc3ccccc3)CC1C(c1ccc([N+](=O)[O-])cc1)=NO2 (stereo not drawn),-67.1
26,O=C(Nc1cccnc1)Nc1ccc(F)c(Cl)c1,-36.8
27,CCCS(=O)(=O)N1CCCC(C(=O)N2CCC3(CC2)OCCO3)C1 (stereo not drawn),15.7
